Each molecule was assayed against Bromodomain-containing protein 4 (Homo sapiens) (UniProt O60885). Conditions: Compound concentration 20.0 uM, Protein concentration 2.0 uM, Result type QC Liability.

Structure (SMILES)	ΔTm [°C]
C=CC(=O)N1CCC[C@@H](n2nc(-c3ccc(Oc4ccccc4)cc3)c3c(N)ncnc32)C1	-4.44
Cn1ncc(-c2nc(N[C@H]3CC[C@H](N)CC3)ncc2Cl)c1CC1CC1	-0.39
CCC(=O)O[C@@H](OP(=O)(CCCCc1ccccc1)CC(=O)N1C[C@H](C2CCCCC2)C[C@H]1C(=O)O)C(C)C (stereo not given in full)	-0.8
COc1ccc(OC(=O)N(CC(=O)O)Cc2ccc(OCCc3nc(-c4ccccc4)oc3C)cc2)cc1	-4.38
COc1ccc(-n2nc(C(F)(F)F)cc2-c2ccc(Cl)cc2)cc1	-1.21
Clc1ccccc1C(c1ccccc1)(c1ccccc1)n1cccn1	-0.07
CO[C@H](C)CN1CC[C@]2(C)c3cccc(O)c3C[C@H]1C2(C)C	-1.2
OCC1OC(n2cnc3cc(Cl)c(Cl)cc32)C(O)C1O (stereo not given)	0.7
C[C@H](CCC(=O)O)[C@H]1CC[C@H]2[C@@H]3[C@@H](O)C[C@@H]4C[C@H](O)CC[C@]4(C)[C@H]3CC[C@]12C	-2.97
CO[C@@H](C)CN1CC[C@]2(C)c3cc(O)ccc3C[C@H]1C2(C)C	-1.9
CCCn1cc(-c2cc(C3C(=O)N(CC)c4ccc(C(F)(F)F)cc4N(c4ccccc4)C3=O)cc(OC)c2O)cn1 (stereo not given)	1.56
COP(=O)(CCC(N)C(=O)O)Oc1cccc(CC(=O)O)c1 (stereo not given)	-0.52
CS(=O)(=O)c1ccc(-c2cnc(N)c(C(=O)Nc3ccccc3)n2)cc1	0.79
C=CC(=O)Nc1ccc2[nH]c(=O)n(C3CCN(Cc4ccc(-c5ccc6c(c5)NC(=O)CO6)cc4)CC3)c2c1	0.27
CNC(=O)c1cc(C(=O)NC2CC2)cn(Cc2ccccc2)c1=O	-1.08
O=C(NCCN1CCC2(CC1)C(=O)NCN2c1cccc(F)c1)c1ccc2ccccc2c1	-0.54
C=C[C@@]12CCc3cc(O)ccc3[C@H]1CC[C@@]1(C)[C@H]2CC[C@@H]1O	0.82
C[C@@H](CN1CC[C@@]2(C)c3cccc(O)c3C[C@@H]1C2(C)C)OCc1ccccc1	-0.17
C[C@]12CC[C@@H]3c4ccc(C(N)=O)cc4CC[C@H]3[C@@H]1CC=C2c1cncc(F)c1	0
CCN1C(=O)C(c2cccc(C(=O)O)c2)C(=O)N(c2ccccc2)c2cc(C(F)(F)F)ccc21 (stereo not given)	-0.84

Structure (SMILES)	ΔTm [°C]
Cc1nnc2n1-c1sc3c(c1C(c1ccccc1Cl)=NC2)C[C@@H](C(=O)N1CCOCC1)C3	1.2
C=CC(=O)Nc1cc(-c2nn(C3CCC(N4CCN(C(C)=O)CC4)CC3)c3ncnc(N)c23)ccc1Oc1ccccc1 (stereo not given)	-0.22
Cc1ccc2c(N)c(C(=O)NC3CCc4cc(N5CC6CCC(C5)N6)ccc4C3)sc2n1 (stereo not given)	-0.53
C[C@@H]1CC[C@@]2(OC1)O[C@H]1[C@@H](O)[C@H]3[C@@H]4CC[C@H]5C[C@@H](O[C@@H]6O[C@H](CO)[C@H](O[C@@H]7O[C@H](CO)C(O)[C@H](O[C@@H]8OC[C@@H](O)[C@H](O)[C@H]8O)[C@H]7O[C@@H]7O[C@H](CO)[C@H](O)[C@H](O[C@@H]8O[C@H](CO)[C@@H](O)[C@H](O)[C@H]8O)[C@H]7O)[C@H](O)[C@H]6O)[C@H](O)C[C@]5(C)[C@H]4CC[C@]3(C)[C@H]1[C@@H]2C (stereo not given in full)	-1.87
C[C@H](CCC(=O)O)[C@H]1CC[C@H]2[C@@H]3CC[C@@H]4C[C@H](O)CC[C@]4(C)[C@H]3CC[C@]12C	-7.72
C[C@@H](CO)CCC[C@@H](C)[C@H]1CC[C@H]2[C@@H]3CC=C4C[C@@H](O)CC[C@]4(C)[C@H]3CC[C@]12C	-3.47
COc1nc2ccc([C@@](O)(c3ccc(Cl)cc3)c3cncn3C)cc2c(Cl)c1Cc1ccc(-n2cccn2)cc1	-0.83
Cc1nnc2n1-c1sc(CCC(=O)N3CCOCC3)cc1C(c1ccccc1Cl)=NC2	-0.19
N[C@H](C(=O)O)[C@@H]1CC(Cl)=NO1	-0.13
Cc1cc(Cl)ccc1S(=O)(=O)NC[C@H]1C2CCC(CC2)[C@@H]1/C=C\CCCC(=O)O	-1.69
O=C1CCC(N2Cc3cc(CNC(=O)C(F)(F)c4ccc(Cl)cc4)ccc3C2=O)C(=O)N1 (stereo not given)	-1.23
CCN(CC)CCO[C@H]1CC[C@@]2(C)C(=CC[C@@H]3[C@@H]2CC[C@]2(C)C(=O)CC[C@@H]32)C1	-1.53
Cc1nnc2n1-c1sc3c(c1C(c1ccccc1Cl)=NC2)C[C@H](C(=O)N1CCOCC1)C3	-0.46
Cc1nnc2n1-c1sc3c(c1C(c1ccccc1Cl)=NC2)CC(C(=O)N1CCOCC1)C3 (stereo not given)	0.62
CN1CCN(C(=O)Cc2ccc(N/C(=C3\C(=O)Nc4cc(Cl)ccc43)c3ccccc3)cc2)CC1	-3.18
CNc1nc(-c2cc(C(=O)N3CCN(Cc4ccc(Cl)cc4)CC3)c(Cl)cn2)cs1	0.71
CN(C(=O)CCOCCOCCOCCOCCNc1cccc2c1C(=O)N(C1CCC(=O)NC1=O)C2=O)[C@H]1CC[C@@]2(C)[C@@H](CC[C@@H]3[C@@H]2CC[C@]2(C)[C@@H](c4ccc5ccncc5c4)CC[C@@H]32)C1 (stereo not given in full)	-2.19
CO[C@H](C)CN1CC[C@@]2(C)c3ccc(O)cc3C[C@@H]1C2(C)C	-0.17
CC[C@H]1[C@@H](O)[C@@H]2[C@H](CC[C@]3(C)[C@@H]([C@H](C)CCC(=O)O)CC[C@@H]23)[C@@]2(C)CC[C@@H](O)C[C@@H]12	-3.05
CCOP(=O)(OCC)C(=Cc1cc(C(C)(C)C)c(O)c(C(C)(C)C)c1)P(=O)(OCC)OCC	-3.19

Reference: ChEMBL document CHEMBL5308504, “Tm Shift (DSF) assay results for EUbOPEN Chemogenomics Library” (2023)
